Activity calls are given as the source filed them.
Assays:
Albumin (Bos taurus) = Albumin (Bos taurus) (UniProt P02769); experiment: compounds binding labelled BSA control protein – biochemical, small-molecule microarray, Alexa647 label, 635/667 nm fluorescence, artefact control for SMM control protein annotation, profiling panel (AID 1118); settings: BSA-A647 binding, fluorescence 635 nm, higher = more signal;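 note: score merges 667 nm emission intensity and signal-to-noise per printed compound spot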
Chain of Albumin (Bos taurus) (P02769 whole entry, looked up): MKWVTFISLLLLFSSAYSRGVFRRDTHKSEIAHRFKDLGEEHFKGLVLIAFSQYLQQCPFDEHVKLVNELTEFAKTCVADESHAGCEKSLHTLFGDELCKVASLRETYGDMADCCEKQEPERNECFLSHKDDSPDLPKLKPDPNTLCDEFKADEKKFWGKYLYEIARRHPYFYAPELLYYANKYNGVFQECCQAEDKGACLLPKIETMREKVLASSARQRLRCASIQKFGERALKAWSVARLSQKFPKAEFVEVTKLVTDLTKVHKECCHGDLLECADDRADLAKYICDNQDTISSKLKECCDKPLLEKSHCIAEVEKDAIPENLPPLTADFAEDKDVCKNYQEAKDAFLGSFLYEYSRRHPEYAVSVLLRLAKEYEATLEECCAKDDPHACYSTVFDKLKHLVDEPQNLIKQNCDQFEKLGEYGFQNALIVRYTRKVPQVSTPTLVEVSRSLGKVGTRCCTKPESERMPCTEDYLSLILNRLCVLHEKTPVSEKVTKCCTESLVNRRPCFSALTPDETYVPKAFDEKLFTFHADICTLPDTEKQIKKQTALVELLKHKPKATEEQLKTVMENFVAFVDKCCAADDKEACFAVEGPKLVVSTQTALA

[1] = probe aXIP binding to arrayed compounds – biochemical, NeuroSMM set, 635/667 nm fluorescence, primary screen (AID 1119); settings: small-molecule microarray, higher = more signal, called active from +8 up or from −8 down;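 note: probe is the protein aXip251-270 applied at 1 µg/mL to compound-printed slides; binding of probe to printed compounds measured as 667 nm fluorescence plus signal to noise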
[2] = probe aNOTCH3 binding on compound microarray – biochemical, small-molecule microarray, 635/667 nm fluorescence, primary screen (AID 1120); settings: higher = more signal;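 note: probe is a biotin-tagged antibody raised against NOTCH3 rather than NOTCH3 protein; score merges spot fluorescence near 667 nm with spot signal to noise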
[3] = probe aNOTCH2 binding on compound microarray – biochemical, small-molecule microarray, 635/667 nm fluorescence, primary screen (AID 1121); settings: higher = more signal;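 note: score merges feature fluorescence read at 667 nm with its signal to noise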
[4] = target: Carbonic anhydrase 2 (Homo sapiens) (UniProt P00918); experiment: compounds binding carbonic anhydrase 2 – biochemical, small-molecule microarray, Alexa647-labelled CAII, profiling panel (AID 1122); settings: CAII-A647 binding fluorescence, higher = more signal
[5] = COS7 lysate on small-molecule microarray, probe aHis, 635 nm (AID 1123); settings: COS7 cell lysate, fluorescence, higher = more signal;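 note: z-score combines 667nm fluorescence intensity with signal-to-noise per printed compound spot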
[6] = probe aLAP1 signal on lysate-treated microarray – cell lysate, small-molecule microarray, COS7 lysate, primary screen (AID 1124); settings: probe aLAP1, fluorescence, higher = more signal;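 note: lysate comes from COS7 cells expressing LAP1 and is applied at 0.3 µg/mL; score merges spot fluorescence near 667 nm with signal-to-noise over triplicate slides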
Sam68 (KHDRBS1) = experiment: compounds binding KHDRBS1 protein – biochemical, small-molecule microarray, 635 nm fluorescence, primary screen (AID 1125); settings: higher = more signal;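 note: score merges 667 nm channel intensity with signal to noise over triplicate slides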
[7] = test system: Chordin-like protein 2 (CHRDL2); experiment: compounds binding chordin-like 2 – biochemical, small-molecule microarray, 635 nm fluorescence, primary screen (AID 1126); settings: fluorescence 635 nm, higher = more signal;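 note: printed compound slides probed with Chrdl2 protein at 4 µg/mL for 1 h at 4 C; score merges 667 nm emission intensity with signal to noise over three replicate slides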
[8] = target: Concanavalin-A (Canavalia ensiformis) (UniProt P02866); experiment: compounds binding concanavalin A lectin – biochemical, small-molecule microarray, Alexa647 label, 635 nm, artefact control for SMM control protein annotation, primary screen (AID 1127); settings: ConA-A647 binding fluorescence, higher = more signal;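 note: z combines 667 nm emission intensity with signal-to-noise across three replicate slides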
Chain of Concanavalin-A (Canavalia ensiformis) (P02866 whole entry, looked up): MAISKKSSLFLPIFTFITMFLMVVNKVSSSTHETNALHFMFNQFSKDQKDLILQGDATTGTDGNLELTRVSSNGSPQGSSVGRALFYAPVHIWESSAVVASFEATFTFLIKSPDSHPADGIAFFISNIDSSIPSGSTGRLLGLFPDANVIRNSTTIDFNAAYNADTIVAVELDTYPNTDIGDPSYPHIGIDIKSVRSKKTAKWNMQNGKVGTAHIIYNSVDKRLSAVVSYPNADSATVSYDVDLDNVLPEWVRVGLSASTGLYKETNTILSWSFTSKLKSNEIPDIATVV

[9] = compounds binding Alexa647 anti-His antibody – biochemical, small-molecule microarray, 635 nm fluorescence, artefact control for SMM control protein annotation, primary screen (AID 1128); settings: higher = more signal;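 note: score merges feature fluorescence with signal-to-noise for each printed compound spot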
[10] = test system: Human papillomavirus type 1a E7 protein (residues 1-88); experiment: HPV1a E7 small-molecule binders, primary screen, biochemical, small-molecule microarray, residues 1-88, 635 nm (AID 1129); settings: small-molecule microarray binding, fluorescence 635 nm; higher = more signal
[11] = target: Focal adhesion kinase 1 (Homo sapiens) (UniProt Q05397); experiment: PTK2 protein binding on printed compound slides – biochemical, small-molecule microarray, 635/667 nm fluorescence, BSA, DTT, primary screen (AID 1130); settings: 635 nm fluorescence, higher = more signal;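 note: composite of spot emission at 667 nm and signal to noise over triplicate slides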
Chain of Focal adhesion kinase 1 (Homo sapiens) (Q05397 whole entry, looked up): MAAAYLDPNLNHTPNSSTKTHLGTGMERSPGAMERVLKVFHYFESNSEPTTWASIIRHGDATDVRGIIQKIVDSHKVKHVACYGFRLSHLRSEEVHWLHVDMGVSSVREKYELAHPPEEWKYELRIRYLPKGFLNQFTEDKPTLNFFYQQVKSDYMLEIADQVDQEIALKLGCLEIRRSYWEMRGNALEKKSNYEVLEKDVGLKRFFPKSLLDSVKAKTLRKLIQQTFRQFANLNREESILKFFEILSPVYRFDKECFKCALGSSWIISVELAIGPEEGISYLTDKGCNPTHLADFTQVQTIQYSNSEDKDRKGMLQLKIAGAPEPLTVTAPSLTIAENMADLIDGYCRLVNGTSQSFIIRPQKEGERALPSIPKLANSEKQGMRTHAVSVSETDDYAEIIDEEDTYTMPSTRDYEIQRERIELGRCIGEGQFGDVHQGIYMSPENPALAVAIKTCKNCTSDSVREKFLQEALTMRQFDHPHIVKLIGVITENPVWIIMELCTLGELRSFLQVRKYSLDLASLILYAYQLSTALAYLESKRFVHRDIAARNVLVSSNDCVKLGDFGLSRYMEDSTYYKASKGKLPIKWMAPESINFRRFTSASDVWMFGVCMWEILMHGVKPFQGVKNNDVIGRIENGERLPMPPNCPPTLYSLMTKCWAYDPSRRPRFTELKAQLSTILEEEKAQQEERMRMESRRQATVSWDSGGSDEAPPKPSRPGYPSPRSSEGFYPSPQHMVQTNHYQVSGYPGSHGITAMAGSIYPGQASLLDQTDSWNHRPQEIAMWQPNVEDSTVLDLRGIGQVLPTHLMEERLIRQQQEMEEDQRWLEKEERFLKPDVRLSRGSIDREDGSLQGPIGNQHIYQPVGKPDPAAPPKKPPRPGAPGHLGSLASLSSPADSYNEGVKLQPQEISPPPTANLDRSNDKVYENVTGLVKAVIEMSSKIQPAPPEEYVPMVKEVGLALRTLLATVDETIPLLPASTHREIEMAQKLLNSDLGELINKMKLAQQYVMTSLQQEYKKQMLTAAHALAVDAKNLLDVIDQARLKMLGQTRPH

[12] = test system: Fibrinogen (Alexa647-labelled); experiment: Alexa647-fibrinogen binding to printed small molecules – biochemical, small-molecule microarray, 635/667 nm fluorescence, artefact control for SMM control-protein annotation, profiling panel (AID 1131); settings: fibrinogen-A647 binding fluorescence, higher = more signal;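 note: z-score merges 667 nm fluorescence with per-spot signal-to-noise over triplicate slides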
[13] = target: Follistatin (Homo sapiens) (UniProt P19883); experiment: FST protein binding to printed compounds – biochemical, small-molecule microarray, 635/667 nm fluorescence, primary screen (AID 1132); settings: 635 nm fluorescence, higher = more signal
Chain of Follistatin (Homo sapiens) (P19883 whole entry, looked up): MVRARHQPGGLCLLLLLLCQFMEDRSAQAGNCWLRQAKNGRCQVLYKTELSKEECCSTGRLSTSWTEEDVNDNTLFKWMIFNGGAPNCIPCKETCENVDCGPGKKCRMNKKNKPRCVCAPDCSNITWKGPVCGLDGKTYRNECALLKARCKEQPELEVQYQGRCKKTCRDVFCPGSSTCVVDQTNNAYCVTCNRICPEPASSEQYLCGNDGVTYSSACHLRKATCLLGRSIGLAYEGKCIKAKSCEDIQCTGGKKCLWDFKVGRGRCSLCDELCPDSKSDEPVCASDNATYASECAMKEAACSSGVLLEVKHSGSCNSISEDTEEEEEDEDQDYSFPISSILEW

[14] = target: Fibroblast growth factor 2 (Homo sapiens) (UniProt P09038); experiment: basic fibroblast growth factor binding to printed compounds – biochemical, small-molecule microarray, 635/667 nm fluorescence, primary screen (AID 1133); settings: FGF2, fluorescence 635/667, higher = more signal
Chain of Fibroblast growth factor 2 (Homo sapiens) (P09038 whole entry, looked up): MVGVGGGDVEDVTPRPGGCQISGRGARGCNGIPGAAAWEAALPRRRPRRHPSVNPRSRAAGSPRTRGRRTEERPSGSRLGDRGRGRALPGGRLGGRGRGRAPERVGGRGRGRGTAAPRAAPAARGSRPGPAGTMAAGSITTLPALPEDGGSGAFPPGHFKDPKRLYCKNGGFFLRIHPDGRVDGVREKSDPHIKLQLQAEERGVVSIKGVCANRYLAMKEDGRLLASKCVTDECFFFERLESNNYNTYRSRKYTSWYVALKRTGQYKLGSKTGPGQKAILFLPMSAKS

[15] = JC-1 mitochondrial potential readout, lung cancer cells – cell-based, A549, JC-1 fluorescence, basal, 24 h, 100 nL, profiling panel (AID 1138); settings: higher = more signal;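 note: A549 lung adenocarcinoma cells under basal conditions with no added stimulus; test concentration not given here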
Lefty1 = Lefty1 protein binding to printed compounds – biochemical, small-molecule microarray, 635/667 nm fluorescence, primary screen (AID 1139); settings: fluorescence 635/667, higher = more signal
[16] = test system: wheat germ agglutinin (Triticum aestivum), Alexa647-labelled; experiment: Alexa647-WGA lectin binding to printed small molecules – biochemical, small-molecule microarray, 635/667 nm fluorescence, artefact control for SMM control-protein annotation, profiling panel (AID 1140); settings: WGA-A647 binding, 635 nm fluorescence, higher = more signal;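 note: score merges 667 nm feature emission with signal to noise over triplicate slides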
[17] = target: Luciferin 4-monooxygenase (Photinus pyralis) (UniProt P08659); experiment: inhibition of purified Photinus pyralis luciferase – biochemical, luminescence, purified enzyme, 2006 set, primary screen (AID 1141); settings: purified firefly luciferase, SteadyGlo luminescence, 30 min; higher = more signal, called active from +8 up or from −8 down;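 note: cell-free assay with purified firefly luciferase at 100 ng per well in PBS; test concentration not given here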
Chain of Luciferin 4-monooxygenase (Photinus pyralis) (P08659 whole entry, looked up): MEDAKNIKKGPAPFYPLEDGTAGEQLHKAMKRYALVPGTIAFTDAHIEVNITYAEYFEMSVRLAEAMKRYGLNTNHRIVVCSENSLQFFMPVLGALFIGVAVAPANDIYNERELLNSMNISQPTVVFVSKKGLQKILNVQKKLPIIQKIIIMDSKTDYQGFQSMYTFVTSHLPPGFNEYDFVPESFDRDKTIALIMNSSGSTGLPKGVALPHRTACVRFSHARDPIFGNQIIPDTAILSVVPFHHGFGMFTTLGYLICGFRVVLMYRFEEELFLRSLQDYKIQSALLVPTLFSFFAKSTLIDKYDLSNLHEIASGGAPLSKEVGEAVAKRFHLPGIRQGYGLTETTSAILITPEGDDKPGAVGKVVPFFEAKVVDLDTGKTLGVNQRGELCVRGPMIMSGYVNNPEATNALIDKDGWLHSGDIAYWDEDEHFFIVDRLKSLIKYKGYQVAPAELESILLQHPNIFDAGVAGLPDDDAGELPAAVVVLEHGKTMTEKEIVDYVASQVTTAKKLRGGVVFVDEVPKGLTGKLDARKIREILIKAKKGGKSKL

Compound	composite z-score (Albumin (Bos taurus))	composite Z-score [1]	composite z-score [2]	composite z-score [3]	composite z-score [4]	composite z-score [5]	composite z-score [6]	composite z-score (Sam68 (KHDRBS1))	composite z-score [7]	composite z-score [8]	composite z-score [9]	composite z-score [10]	composite z-score [11]	composite z-score [12]	composite z-score [13]	composite z-score [14]	z-score [15]	composite z-score (Lefty1)	composite z-score [16]	z-score [17]
CC1CC/C=C\[C@H]2OC34C=CCN(Cn5nnc6ccccc65)C(=O)[C@H]3N(CCCCCCO)C(=O)[C@@H]4C2C(=O)O1 (stereo not given in full)	-0.252	0.347 (inactive)	-0.427	-0.214	0.398	-0.0339	0.523	-0.682	-1.25	0.257	0.965	-0.506	-0.121	-0.627	-1.45	-1.09	0.966	-0.654	-0.435	0.152 (inactive)
C[C@]1(C(=O)O)c2ccccc2C(=O)N(Cc2cc(F)cc(C(F)(F)F)c2)[C@H]1c1ccc(CO)cc1	0.286	-0.228 (inactive)	-0.0126	-0.182	0.677	1.6	-0.276	0.0491	0.447	0.255	0.201	0.349	0.263	0.955	0.88	0.299	-1.06	0.956	0.0471	0.759 (inactive)
[N-]=[N+]=Nc1ccccc1C[C@@]1(C(=O)NCC(O)CO)N=C(c2ccc(OCCCO)cc2)O[C@@H]1c1ccccc1 (stereo not given in full)	0.579	-0.362 (inactive)	-0.152	0.0231	0.719	2.01	0.353	0.206	-1.26	0.446	-0.0048	1.2	0.206	0.54	-0.327	0.0559	1	-0.867	0.436	-2.44 (inactive)
CCCCCCc1nc(-c2ccc(-c3ccc(Cl)c(Cl)c3)o2)cc2c1[Si](C(C)C)(C(C)C)OC2	0.521	-0.935 (inactive)	-0.261	-0.156	-0.216	0.445	-0.389	-0.248	-0.834	-0.48	-0.265	-0.819	-0.0104	-1.85	-0.577	-0.985	-0.413	-0.468	0.105	-5.02 (inactive)
O=C1C[C@]2(c3ccc([N+](=O)[O-])cc3)C(=O)N(C3CC3)c3cc(CO)ccc3[C@H]2N1C1CCCCC1	-0.806	0.127 (inactive)	-0.103	-0.172	-0.0953	0.792	0.835	0.0418	-0.308	0.55	-0.268	-0.115	0.0202	-0.408	-0.0193	0.173	-0.22	-0.0446	0.0523	0.277 (inactive)
O=C1C2C=CC(C(O)c3cccs3)N(Nc3ccc([N+](=O)[O-])cc3)C2C(=O)N1c1ccccc1 (stereo not given)	0.523	-0.506 (inactive)	0.0105	-0.0694	0.759	2.08	0.218	0.909	0.0721	0.585	0.482	1.11	0.894	0.697	0.337	-0.105	-0.908	-0.457	0.844	1.1 (inactive)
NC(=O)NCC#Cc1ccc2c(c1)[C@]1(C(=O)N2)[C@H](c2ccc(OCCO)cc2)N2[C@H](c3ccccc3)[C@H](c3ccccc3)OC(=O)[C@H]2[C@@H]1C(=O)O	0.544	0.196 (inactive)	-0.0918	-0.132	0.256	0.157	-0.23	-0.761	-0.736	1.04	1.21	-1.59	-0.333	0.755	-0.044	-0.498	-1.15	-0.601	1.22	-1.6 (inactive)
C[C@@H]1ON(c2ccc(I)cc2)[C@H](c2cccc(NC(=O)OCC3c4ccccc4-c4ccccc43)c2)[C@H]1C(=O)N1C(=O)OC[C@H]1Cc1ccccc1	-0.0188	-0.222 (inactive)	0.0276	-0.126	0.456	0.367	0.111	0.668	0.926	1.01	0.296	0.506	-0.0828	0.544	0.566	0.249	1.37	0.593	0.334	-1.24 (inactive)
COC(=O)C1(Cc2ccccc2)C=C2C(=C(C)C(=O)C2C)CN1 (stereo not given)	-0.0396	0.877 (inactive)	0.0203	0.197	0.742	2.62	0.578	-0.674	0.46	-0.634	1.21	0.732	0.296	0.775	0.714	-0.298	1.47	-0.104	0.622	-0.112 (inactive)
O=C(NC1CC1)[C@@H]1c2ccccc2C(=O)N(Cc2cc(C(F)(F)F)cc(C(F)(F)F)c2)[C@H]1c1ccc(CO)cc1	-0.148	-0.563 (inactive)	-0.352	-0.102	0.679	1.29	0.174	0.157	-0.936	0.321	0.399	0.228	0.052	0.427	0.755	0.0292	-0.197	-0.291	0.416	-0.423 (inactive)
CC[C@@H]1C=C(C(=O)O)[C@H](c2ccc(OC)cc2)N1S(=O)(=O)c1ccc(C)cc1	0.493	0.112 (inactive)	-0.061	-0.173	0.852	2.55	-0.388	-0.815	-0.377	-0.0828	-0.0418	0.521	0.359	-0.342	-0.055	-0.477	0.0749	0.112	0.164	1.04 (inactive)
O=C1O[C@@H](c2ccccc2)[C@@H](c2ccccc2)N2[C@@H](c3ccc(OCCO)cc3)[C@]3(C(=O)Nc4ccc(C#CCCO)cc43)[C@@H](C(=O)O)[C@H]12	0.559	0.919 (inactive)	0.955	0.516	0.746	2.2	0.636	1.28	1.02	1.15	2.76	1.14	0.453	0.95	1.11	0.871	0.329	0.45	1.14	-1.71 (inactive)
CC(C)(C)OC(=O)CC[C@@]1(C(=O)NCCN2CCOCC2)N=C(c2ccc(OCCCO)cc2)O[C@@H]1c1ccccc1CN=[N+]=[N-]	0.812	2.03 (inactive)	0.0488	-0.112	0.245	1.17	0.59	0.696	-0.743	1.08	0.384	0.372	0.499	1.01	-0.0674	-0.495	-0.293	-0.0313	0.608	-4.33 (inactive)
C=CCC(OC(C)=O)[C@@H]1[C@@H](N(Cc2cccc3ccccc23)C(=O)Cc2ccc(OC)cc2)c2cc(OCCCO)ccc2N1C(=O)Cc1ccc2ccccc2c1 (stereo not given in full)	-0.0328	0.181 (inactive)	-0.0584	-0.159	0.0435	1.17	0.078	-0.0489	0.116	-0.154	-0.538	-0.609	-0.495	-0.331	0.688	0.182	0.309	0.353	0.507	0.969 (inactive)
O=C1C[C@@](C(=O)NC2CC2)(c2ccc([N+](=O)[O-])cc2)[C@@H](c2ccc(CO)cc2)N1C1CCCCC1	0.535	0.002 (inactive)	0.11	-0.0995	0.512	2.7	0.0901	1.28	0.43	0.704	2.79	1.23	0.333	0.122	1.3	1.64	-0.282	0.894	0.407	0.997 (inactive)
CCCCC(O)C1C=CC2C(=O)N(c3ccccc3)C(=O)C2N1Nc1ccccc1 (stereo not given)	0.901	-0.539 (inactive)	0.0248	-0.0596	0.0784	2.59	-0.0672	0.576	-1.17	0.557	0.781	1.14	0.438	0.543	-0.0278	-1.26	0.656	0.173	1.17	0.438 (inactive)

From PubChem BioAssay
